# Laboratory results reported in PubChem BioAssay (NCATS).
# Unmarked numbers belong to inactive results. Records with an inconclusive call do not appear. Entries that show only a call come without a potency. Activity calls are given as the source filed them. Calls come from the whole dose curve; as a rule, active = well fitted curve in the direction sought with a large enough effect; inconclusive = small, poorly fitted or top-dose-only effect, or another doubt; inactive = no such curve, though single readings can be large; an effect the other way counts as inactive or inconclusive.
# Assays:
# [1] = system: Zika virus NS2B-NS3 protease (unlinked complex); experiment: Primary screen GU Rhodamine qHTS for Zika virus inhibitors: Unlinked NS2B-NS3 protease assay (AID 1347159); note: nearly all actives have a fitted effect of over 60% in size
# Summary of the method: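 Noncovalent NS2B hydrophilic domain/NS3 protease complex (25 nM final) in 10 mM Tris-HCl pH 8.0, 0.01% Tween 20, preincubated 15 min with compounds (up to 114 microM), then 1.5 microM Rhodamine110 substrate. Fluorescence change over 15 min fitted to 4-parameter Hill.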
# [2] = system: Zika virus NS2B-NS3 protease (linked construct); experiment: Primary screen NINDS Rhodamine qHTS for Zika virus inhibitors (AID 1347160); note: nearly all actives have a fitted effect of over 55% in size
# Summary of the method: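 Purified NS2B-NS3 protease with the NS2B hydrophilic domain joined by a flexible linker (25 nM) in 10 mM Tris-HCl pH 8.0, 0.01% Tween 20, preincubated 15 min at RT with compound; Rhodamine110 peptide substrate 1.5 µM; fluorescence change over 15 min; 4-parameter Hill fit.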
# [3] = target: Calcium and integrin-binding protein 1 (Homo sapiens) (UniProt Q99828); experiment: Primary qHTS for Identification of Calcium Integrin Binding Protein 1 (CIB1) Competitor (AID 1508620);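 note: GST tagged CIB1 binding a fluorescein labelled alphaIIb integrin peptide tracer; top concentration of the series differs between compounds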
# Summary of the method: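 Fluorescence polarization competition: CIB1-GST (1 uM final) preincubated with compound 15 min at room temperature, then FITC-labeled alphaIIb peptide (100 nM final) added for another 15 min. Polarization read at Ex 480/Em 540.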
# [4] = target: Glutathione peroxidase 1 (Homo sapiens) (UniProt P07203); experiment: Primary qHTS Assay for Inhibitors of Recombinant Selenoprotein Glutathione Peroxidase 1 (GPX1) (AID 1845191); note: nearly all actives have a fitted effect of over 65% in size
# Summary of the method: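 Recombinant GPX1 (10 nM final) was preincubated with compound for 30 min at room temperature, then reacted with 1 mM GSH, 0.5 mM CHP, 0.5 mM NADPH and 100 nM glutathione reductase; NADPH fluorescence (340/450 nm) was read at 0 and 15 min.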
# [5] = target: Phospholipid hydroperoxide glutathione peroxidase GPX4 (Homo sapiens) (UniProt P36969); experiment: Primary qHTS Assay for Inhibitors of Recombinant Selenoprotein Glutathione Peroxidase 4 (GPX4) (AID 1845192); note: nearly all actives have a fitted effect of over 65% in size; note: potency is the fitted concentration of half-maximal effect
# Summary of the method: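 GR-coupled readout: 100 nM GR, 1 mM GSH, 0.5 mM NADPH; NADPH fluorescence (ex 340/em 450 nm) read at t=0 and after 15 min RT. GPX4 200 nM, preincubated 30 min with compound; substrate 0.5 mM CHP.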
# [6] = target: Luciferin 4-monooxygenase (Photinus pyralis) (UniProt P08659); experiment: Primary firefly luciferase (FLuc) qHTS assay for identification of artifact compounds. (AID 1845220); details: outcome: dose series up to 54.1 µM unless noted; note: nearly all actives have a fitted effect of over 60% in size
# Summary of the method: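 In this counter-screen for luciferase artifacts, test compounds met substrate (10 uM each luciferin and ATP) before 10 nM enzyme started the reaction. Light output was measured 5 min later.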
# [7] = system: Nanoluciferase (engineered Oplophorus gracilirostris luciferase); experiment: Primary Nanoluciferase (NLuc) qHTS assay for identification of artifact compounds. (AID 1845222);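 note: NLuc secreted into diluted conditioned medium of S16 cells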
# Summary of the method: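 Using secreted nanoluciferase in S16 culture medium (0.22 um filtered, 1:55 dilution), compounds were preincubated 15 min at RT. Signal was generated with Nano-Glo reagent (1:100) over 5 min.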
# [8] = Primary redox qHTS assay for identification of artifact compounds. (AID 1845223)
# Summary of the method: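 Amplex Red (25 uM) and HRP (250 mU/mL) in HBSS, with compounds for 15 min, then 250 uM DTT for 30 min, room temperature, dark. Fluorescence 525/598 nm read; normalized to DMSO and 10 uM DA3003; Hill fit.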
# [9] = system: HaCat; experiment: Cytotoxic Profiling of Annotated Libraries Using Quantitative High-Throughput Screening (AID 1296008); details: Five cell lines viability, CellTiter-Glo ATP luminescence, 48-72 h; max response: stronger effect = lower value; note: nearly all actives have a fitted effect of over 60% in size; note: potency is the fitted concentration of half-maximal effect
# Summary of the method: (§1)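 Compounds were pin-transferred onto cells and incubated 48 or 72 hr at 37 degree Celsius, 95% humidity. CellTiter-Glo was added, plates sat 10 min at room temperature, then ATP-coupled luminescence was imaged as the viability read-out.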
# [10] = system: NIH3T3; experiment: as above; details: Five cell lines viability, CellTiter-Glo ATP luminescence, 48-72 h; max response: stronger effect = lower value
# Summary of the method: as §1
# [11] = system: C33A; experiment: Primary qHTS to identify gynecologic anti-cancer compounds using libraries of approved drugs and bioactive compounds (AID 1345084); details: Gynecologic cancer cell panel viability, ATPlite luminescence, 48 h; series mostly up to 57.5 µM; note: nearly all actives have a fitted effect of over 55% in size; note: potency is the fitted concentration of half-maximal effect
# Summary of the method: (§2)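 Cells, 1,000 per well, plated 16 h, then exposed 48 h at 37 C to compounds. Viability by ATPlite luminescence after 15 min at room temperature.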
# [12] = system: CASKI; experiment: as above; details: Gynecologic cancer cell panel viability, ATPlite luminescence, 48 h; series mostly up to 57.5 µM
# Summary of the method: as §2
# [13] = system: Es-2; experiment: as above; details: Gynecologic cancer cell panel viability, ATPlite luminescence, 48 h; series mostly up to 57.5 µM
# Summary of the method: as §2
# [14] = system: Hek293T; experiment: as above; details: Gynecologic cancer cell panel viability, ATPlite luminescence, 48 h, control line for the selectivity index; series mostly up to 57.5 µM
# Summary of the method: as §2
# [15] = system: JEG-3; experiment: as above; details: Gynecologic cancer cell panel viability, ATPlite luminescence, 48 h; series mostly up to 57.5 µM
# Summary of the method: as §2
# [16] = system: OV90; experiment: as above; details: Gynecologic cancer cell panel viability, ATPlite luminescence, 48 h; series mostly up to 57.5 µM
# Summary of the method: as §2
# [17] = system: PA-1; experiment: as above; details: Gynecologic cancer cell panel viability, ATPlite luminescence, 48 h; series mostly up to 57.5 µM
# Summary of the method: as §2
# [18] = system: Tov-21-G; experiment: as above; details: Gynecologic cancer cell panel viability, ATPlite luminescence, 48 h; series mostly up to 57.5 µM
# Summary of the method: as §2
# [19] = system: Tov112D; experiment: as above; details: Gynecologic cancer cell panel viability, ATPlite luminescence, 48 h; series mostly up to 57.5 µM
# Summary of the method: as §2
# [20] = Primary fluorescence-based thiol-reactive (MSTI) qHTS assay for identification of artifact compounds. (AID 1845221); note: nearly all actives have a fitted effect of over 65% in size; note: potency is the fitted concentration of half-maximal effect
# Summary of the method: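 MSTI probe at 4 uM final in 2% DMSO/PBS pH 7.4; compounds, 1 h at room temperature in dark. Fluorescence Ex/Em 525/598 nm, normalised to Acetyl-MSTI and MSTI, fitted to 4-parameter Hill.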
# Calcium and integrin-binding protein 1 (Homo sapiens), sequence (Q99828 whole entry, looked up): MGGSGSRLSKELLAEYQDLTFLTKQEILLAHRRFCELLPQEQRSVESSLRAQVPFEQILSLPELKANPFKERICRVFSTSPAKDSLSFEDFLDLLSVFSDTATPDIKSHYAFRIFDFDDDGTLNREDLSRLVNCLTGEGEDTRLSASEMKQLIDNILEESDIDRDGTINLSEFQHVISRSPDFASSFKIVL
# Glutathione peroxidase 1 (Homo sapiens), sequence (P07203 whole entry, looked up): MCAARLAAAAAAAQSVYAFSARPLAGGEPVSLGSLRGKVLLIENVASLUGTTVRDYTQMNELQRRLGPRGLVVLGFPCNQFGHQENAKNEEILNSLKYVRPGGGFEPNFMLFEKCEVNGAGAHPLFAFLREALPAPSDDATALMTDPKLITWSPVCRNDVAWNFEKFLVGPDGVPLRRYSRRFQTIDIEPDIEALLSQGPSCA
# Phospholipid hydroperoxide glutathione peroxidase GPX4 (Homo sapiens), sequence (P36969 whole entry, looked up): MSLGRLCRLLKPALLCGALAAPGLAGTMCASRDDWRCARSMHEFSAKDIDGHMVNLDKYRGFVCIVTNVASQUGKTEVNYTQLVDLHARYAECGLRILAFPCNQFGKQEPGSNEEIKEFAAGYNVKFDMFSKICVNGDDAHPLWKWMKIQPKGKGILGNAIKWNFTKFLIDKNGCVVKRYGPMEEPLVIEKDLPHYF
smiles,measurement,setting,value
CN1CCCCC1Cn1cc(C(=O)c2cc([N+](=O)[O-])ccc2I)c2ccccc21 (centres undefined),Potency,[1],inactive
same,Potency,[2],inactive
same,Potency,[3],inactive
same,Potency,[4],inactive
same,Potency,[5],inactive
same,outcome,[6],inactive
same,Potency,[7],inactive
same,Potency,[8],inactive
same,outcome,[9],inactive
same,outcome,[10],inactive
same,Potency,[11],inactive
same,Potency,[12],inactive
same,Potency,[13],inactive
same,Potency,[14],inactive
same,Potency,[15],inactive
same,Potency,[16],inactive
same,Potency,[17],inactive
same,Potency,[18],inactive
same,Potency,[19],inactive
C=C1CC[C@H]2[C@@H](/C=C(\C)C(=O)[C@@]3(OC(C)=O)C[C@H](C)[C@H](OC(=O)c4ccccc4)[C@@H]3[C@H]1OC(C)=O)C2(C)C,Potency,[1],inactive
same,Potency,[2],inactive
same,Potency,[3],inactive
same,Potency,[4],inactive
same,outcome,[6],inactive
same,Potency,[20],inactive
same,Potency,[7],inactive
same,Potency,[8],inactive
same,max response,[9],-1.11%
same,max response,[10],-4.22%
same,Potency,[11],inactive
same,Potency,[12],inactive
same,Potency,[13],inactive
same,Potency,[14],inactive
same,Potency,[15],inactive
same,Potency,[16],inactive
same,Potency,[17],inactive
same,Potency,[18],inactive
same,Potency,[19],inactive
O=C(C[C@@H]1NCCC[C@H]1O)Cn1cnc2ccccc2c1=O,Potency,[1],inactive
same,Potency,[2],inactive
same,Potency,[3],inactive
same,Potency,[4],inactive
same,Potency,[5],inactive
same,outcome,[6],inactive
same,Potency,[20],inactive
same,Potency,[7],inactive
same,Potency,[8],inactive
same,Potency,[9],1300 nM (active)
same,Potency,[10],366 nM (active)
same,Potency,[11],631 nM (active)
same,Potency,[12],1780 nM (active)
same,Potency,[13],1410 nM (active)
same,Potency,[14],447 nM (active)
same,Potency,[16],11200 nM (active)
same,Potency,[17],282 nM (active)
same,Potency,[18],794 nM (active)
same,Potency,[19],631 nM (active)
CCCCCn1cc(C(=O)c2cccc3ccccc23)c2ccccc21,Potency,[1],inactive
same,Potency,[2],inactive
same,Potency,[3],inactive
same,Potency,[5],inactive
same,outcome,[6],inactive
same,Potency,[20],inactive
same,Potency,[8],inactive
same,max response,[9],-4.01%
same,max response,[10],4.48%
same,Potency,[11],inactive
same,Potency,[12],inactive
same,Potency,[13],inactive
same,Potency,[14],inactive
same,Potency,[15],inactive
same,Potency,[16],inactive
same,Potency,[17],inactive
same,Potency,[18],inactive
same,Potency,[19],inactive
O=S(=O)(c1ccccc1F)N1CCOc2c(N3CCNCC3)cccc21,Potency,[1],inactive
same,Potency,[2],inactive
same,Potency,[3],inactive
same,Potency,[4],inactive
same,outcome,[6],inactive
same,Potency,[20],inactive
same,Potency,[7],inactive
same,Potency,[8],inactive
same,outcome,[9],inactive
same,max response,[10],2.22%
same,Potency,[11],inactive
same,Potency,[12],inactive
same,Potency,[13],inactive
same,Potency,[14],inactive
same,Potency,[15],inactive
same,Potency,[16],inactive
same,Potency,[17],inactive
same,Potency,[18],inactive
same,Potency,[19],inactive
CCC1CN2CCC3(C(=O)Nc4cccc(O)c43)C2CC1/C(=C/OC)C(=O)OC (centres undefined),Potency,[1],inactive
same,Potency,[2],inactive
same,Potency,[3],inactive
same,Potency,[5],inactive
same,outcome,[6],inactive
same,Potency,[20],inactive
same,Potency,[7],inactive
same,Potency,[8],inactive
same,outcome,[9],inactive
same,max response,[10],4.67%
same,Potency,[11],inactive
same,Potency,[12],inactive
same,Potency,[13],inactive
same,Potency,[14],inactive
same,Potency,[15],inactive
same,Potency,[16],inactive
same,Potency,[17],inactive
same,Potency,[18],inactive
same,Potency,[19],inactive
COC(=O)[C@@]1(C)C(=O)C=C[C@]2(C)c3c(O)cc(C(C)C)cc3[C@H](O)[C@@H](OC(C)=O)C12 (some centres undefined),Potency,[1],inactive
same,Potency,[2],inactive
same,Potency,[3],inactive
same,Potency,[4],inactive
same,Potency,[5],inactive
same,outcome,[6],inactive [at 25.7 µM]
same,Potency,[20],inactive
same,Potency,[8],inactive
same,outcome,[9],inactive
same,max response,[10],-1.38%
same,Potency,[11],inactive
same,Potency,[12],inactive
same,Potency,[13],inactive
same,Potency,[14],inactive
same,Potency,[15],inactive
same,Potency,[16],inactive
same,Potency,[17],inactive
same,Potency,[18],inactive
same,Potency,[19],inactive
CC(O)(c1ccccc1)C(Cc1ccc(Cl)cc1)n1cncn1 (centres undefined),Potency,[1],inactive
same,Potency,[3],inactive
same,Potency,[4],inactive
same,Potency,[5],inactive
same,outcome,[6],inactive
same,Potency,[20],inactive
same,Potency,[7],inactive
same,Potency,[8],inactive
same,outcome,[9],inactive
same,max response,[10],1.55%
same,Potency,[11],inactive
same,Potency,[12],inactive
same,Potency,[13],inactive
same,Potency,[14],inactive
same,Potency,[15],inactive
same,Potency,[16],inactive
same,Potency,[17],inactive
same,Potency,[18],inactive
same,Potency,[19],inactive
C=C1C(=O)O[C@@H]2[C@H]3C(=C)[C@@H](O)C[C@H]3C(=C)C[C@@H](O)[C@@H]12,Potency,[3],inactive
same,Potency,[4],inactive
same,Potency,[5],inactive
same,outcome,[6],inactive
same,Potency,[20],5320 nM (active)
same,Potency,[7],inactive
same,Potency,[8],inactive
same,max response,[9],-4.6%
same,Potency,[11],inactive
same,Potency,[12],inactive
same,Potency,[13],inactive
same,Potency,[14],inactive
same,Potency,[15],inactive
same,Potency,[16],inactive
same,Potency,[17],inactive
same,Potency,[19],inactive
COc1ccc2[nH]c(-c3ccccc3)c(CCN(C)C)c2c1,Potency,[1],inactive
same,Potency,[2],inactive
same,Potency,[3],inactive
same,Potency,[4],inactive
same,Potency,[5],16100 nM (active)
same,outcome,[6],inactive
same,Potency,[7],inactive
same,Potency,[8],inactive
same,outcome,[9],inactive
same,max response,[10],-23.1%
same,Potency,[11],inactive
same,Potency,[12],inactive
same,Potency,[13],inactive
same,Potency,[14],inactive
same,Potency,[15],inactive
same,Potency,[16],inactive
same,Potency,[17],inactive
same,Potency,[18],inactive
same,Potency,[19],inactive
CC12Cc3cn[nH]c3C=C1CCC1C2CCC2(C)C1CCC2(C)O (centres undefined),Potency,[2],inactive
same,Potency,[3],inactive
same,Potency,[4],inactive
same,Potency,[5],inactive
same,outcome,[6],inactive
same,Potency,[20],inactive
same,Potency,[7],inactive
same,Potency,[8],inactive
same,max response,[9],-0.609%
same,max response,[10],-0.979%
same,Potency,[11],inactive
same,Potency,[12],inactive
same,Potency,[13],inactive
same,Potency,[14],inactive
same,Potency,[15],inactive
same,Potency,[16],inactive
same,Potency,[17],inactive
same,Potency,[18],inactive
same,Potency,[19],inactive
C/C=C1/CN2CC[C@]34C(=Nc5ccccc53)[C@@H]2C[C@@H]1[C@H]4C(=O)OC,Potency,[1],inactive
same,Potency,[2],inactive
same,Potency,[3],inactive
same,Potency,[4],inactive
same,Potency,[5],inactive
same,outcome,[6],inactive
same,Potency,[7],inactive
same,Potency,[8],inactive
same,max response,[9],-0.364%
same,max response,[10],-14.3%
same,Potency,[11],inactive
same,Potency,[12],inactive
same,Potency,[13],inactive
same,Potency,[14],inactive
same,Potency,[15],inactive
same,Potency,[16],inactive
same,Potency,[17],inactive
same,Potency,[18],inactive
same,Potency,[19],inactive
